Measured values as given in PubChem BioAssay (EPA / NIEHS).
“And” between values parts separate entries of the source, which are not always exact repeats. Equal values may be shown once. Results filed as inconclusive are left out. Some compounds were tested as several samples or in several runs, with calls that do not always agree. The source made the active and inactive calls. The calls were made as follows, unless noted: active = hit-call score of the fitted dose curve at least 0.9, where 1 is the maximum; inactive = score below 0.9.

Key:
[1] = BSK_3C_VCAM1: BioMAP Diversity Plus: 3C Assay for Vascular cell adhesion molecule 1 (VCAM1) Biomarker Activity (AID 2282999); conditions: BioMAP 3C HUVEC, VCAM1 ELISA, cytokine-stimulated; actives raise or lower the signal
Method in brief: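 HUVEC primary cells, 24 h compound exposure; VCAM-1 by ELISA; gain/loss of signal fitted bidirectionally vs DMSO baseline.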

[2] = BSK_4H_Eotaxin3: BioMAP Diversity Plus: 4H Assay for Eotaxin 3 Biomarker Activity (AID 2283000); conditions: primary human endothelial cells (HUVEC); actives raise or lower the signal
Method in brief: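 Human umbilical vein endothelial cells (BSK_4H system) dosed with test chemical; Eotaxin-3 (CCL26) measured by ELISA 24 h after dosing. Bidirectional curve fitting relative to DMSO negative control as baseline.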

[3] = target: human Peroxisome Proliferator-activated Receptor alpha (PPARa), PPARA (gene 5465) (UniProt Q07869); assay: ATG_PPARa_TRANS: Attagene TRANS-FACTORIAL HepG2 Assay for human Peroxisome Proliferator-activated Receptor alpha (PPARa) (AID 2283001; active = hit-call score of the fitted dose curve at least 0.9, where 1 is the maximum;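 as to AC50: potency for gain of reporter signal over DMSO so agonist or activator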)
Method in brief: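 Transient HepG2 transfection, GAL4-UAS reporters, NR-Gal4 chimeras; 24 h compound exposure. Readout: reporter transcripts by RT-PCR, 6-FAM primer extension, HpaI digest, capillary electrophoresis. Positive direction vs DMSO baseline.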

[4] = target: human Peroxisome Proliferator-activated Receptor delta (PPARd), PPARD (gene 5467) (UniProt Q03181); assay: ATG_PPARd_TRANS: Attagene TRANS-FACTORIAL HepG2 Assay for human Peroxisome Proliferator-activated Receptor delta (PPARd) (AID 2283002; active = hit-call score of the fitted dose curve at least 0.9, where 1 is the maximum)
Method in brief: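 Fluorescence from capillary electrophoresis of labelled RT-PCR reporter fragments gives the signal; DMSO sets baseline. Cells: HepG2 transiently carrying GAL4-UAS reporter units plus chimeric nuclear receptor-Gal4 proteins, exposed to chemicals for 24 h.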

[5] = read-out: Intercellular Adhesion Molecule 1 (ICAM1), ICAM1 (gene 3383); assay: BSK_3C_ICAM1: BioMAP Diversity Plus: 3C Assay for Intercellular Adhesion Molecule 1 (ICAM1) Biomarker Activity (AID 2283003); conditions: primary human endothelial cells (HUVEC); actives raise or lower the signal
Method in brief: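 Using DMSO as baseline, bidirectional curve fitting was applied to ICAM-1 ELISA signals from HUVEC in the 3C system, measured 24 h after compound addition.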

[6] = target: human Retinoic Acid Receptor beta (RARb), RARB (gene 5915) (UniProt P10826); assay: ATG_RARb_TRANS: Attagene TRANS-FACTORIAL HepG2 Assay for human Retinoic Acid Receptor beta (AID 2283004; active = hit-call score of the fitted dose curve at least 0.9, where 1 is the maximum)
Method in brief: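 Induction of reporter mRNA from a chimeric RARb-Gal4 construct was measured by RT-PCR, FAM labelling, HpaI digestion and capillary electrophoresis. Measurements followed 24 h compound treatment of transiently transfected human HepG2 liver cells, with DMSO as baseline.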

[7] = target: Retinoic acid receptor alpha (Homo sapiens) (UniProt P10276); assay: ATG_RARa_TRANS: Attagene TRANS-FACTORIAL HepG2 Assay for human Retinoic Acid Receptor alpha (RARa) (AID 2283005; active = hit-call score of the fitted dose curve at least 0.9, where 1 is the maximum;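 as to AC50: potency for increased reporter signal meaning RARa activation over DMSO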)
Method in brief: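 HepG2 transiently transfected with multiplex GAL4-UAS reporter units including a human RARa–GAL4 chimera; 24 h compound exposure. Reporter mRNA quantified by RT-PCR, 6-FAM labeling and capillary electrophoresis; gain of signal versus DMSO.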

[8] = BSK_3C_Proliferation: Cell Proliferation Assessment in the BioMAP Diversity Plus: 3C Assay (AID 2283006); conditions: primary human endothelial cells (HUVEC);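 as to AC50: potency may reflect either rise or fall in cell number versus DMSO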
Method in brief: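 Measured here: sulforhodamine B (0.1%) staining of TCA-fixed sub-confluent umbilical vein endothelial cultures 48 h post-dosing, absorbance 560 nm. DMSO served as negative control and baseline; both signal gain and loss were modelled.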

[9] = target: Peroxisome proliferator-activated receptor gamma (Homo sapiens) (UniProt P37231); assay: ATG_PPARg_TRANS: Attagene TRANS-FACTORIAL HepG2 Assay for human Peroxisome Proliferator-activated Receptor-gamma (PPARg) (AID 2283007; active = hit-call score of the fitted dose curve at least 0.9, where 1 is the maximum)
Method in brief: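 Human hepatoma HepG2, transient MRTU transfection, 24 h treatment. mRNA reporter signal by RT-PCR plus capillary electrophoresis, fluorescence detection; fitted for increase over DMSO negative control.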

[10] = target: Nuclear receptor subfamily 1 group I member 2 (Homo sapiens) (UniProt O75469); assay: ATG_PXR_TRANS: Attagene TRANS-FACTORIAL HepG2 Assay for human Pregnane X Receptor (PXR) (AID 2283008; active = hit-call score of the fitted dose curve at least 0.9, where 1 is the maximum)
Method in brief: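 Transactivation by exogenous PXR–GAL4 fusion measured as reporter transcript induction after 24 h compound treatment of transfected human HepG2 cells. Read-out via RT-PCR and capillary electrophoresis of labelled fragments, fitted upward relative to DMSO.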

[11] = target: human Retinoic Acid Receptor gamma (RARg), RARG (gene 5916) (UniProt P13631); assay: ATG_RARg_TRANS: Attagene TRANS-FACTORIAL HepG2 Assay for human Retinoic Acid Receptor gamma (RARg) (AID 2283009; active = hit-call score of the fitted dose curve at least 0.9, where 1 is the maximum;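 as to AC50: AC50 is for reporter induction above DMSO meaning RARg activation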)
Method in brief: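 Gain-of-signal relative to DMSO is reported from fluorescent capillary electrophoresis of RT-PCR reporter products. These came from HepG2 cells expressing transfected RARg-GAL4 chimeras with UAS reporters, harvested 24 h after dosing.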

[12] = target: human RAR-related Orphan Receptor gamma (RORg), RORC (gene 6097) (UniProt P51449); assay: ATG_RORg_TRANS: Attagene TRANS-FACTORIAL HepG2 Assay for human RAR-related Orphan Receptor gamma (RORg) (AID 2283011; active = hit-call score of the fitted dose curve at least 0.9, where 1 is the maximum)
Method in brief: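 Reporter transcripts from a transfected RORg-GAL4 chimera in HepG2 cells were quantified 24 h after dosing by RT-PCR, 6-FAM labelling, HpaI digestion and capillary electrophoresis; increases over DMSO baseline were fitted.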

[13] = target: Retinoic acid receptor RXR-alpha (Homo sapiens) (UniProt P19793); assay: ATG_RXRa_TRANS: Attagene TRANS-FACTORIAL HepG2 Assay for human Retinoid X Receptor alpha (RXRa) (AID 2283012; active = hit-call score of the fitted dose curve at least 0.9, where 1 is the maximum)
Method in brief: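 Chimeric NR-GAL4 trans-activation in HepG2, 24 h treatment; reporter transcripts quantified by fluorescence on capillary electrophoresis, analysed for upward change from DMSO.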

[14] = target: human Retinoid X Receptor beta (RXRb), RXRB (gene 6257) (UniProt P28702); assay: ATG_RXRb_TRANS: Attagene TRANS-FACTORIAL HepG2 Assay for human Retinoid X Receptor beta (RXRb) (AID 2283013; active = hit-call score of the fitted dose curve at least 0.9, where 1 is the maximum)
Method in brief: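 After a 24 h incubation with test chemical, transfected HepG2 cells carrying NR-Gal4 fusions and GAL4-UAS reporter transcription units yield RNA whose reporter cDNA is FAM-labelled, HpaI-cut and sized by capillary electrophoresis; increases over DMSO are scored.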

[15] = read-out: E-selectin (Homo sapiens) (UniProt P16581); assay: BSK_3C_Eselectin: BioMAP Diversity Plus: 3C Assay for Eselectin Biomarker Activity (AID 2283015); conditions: primary human endothelial cells (HUVEC); actives raise or lower the signal
Method in brief: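 E-selectin ELISA readout, fitted bidirectionally relative to DMSO, taken 24 h post-dosing in HUVEC cultures of the 3C system. Overt cytotoxicity tracked with sulforhodamine B staining of parallel wells.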

[16] = read-out: Monocyte Chemoattractant Protein-1 (MCP1), CCL2 (gene 6347); assay: BSK_3C_MCP1: BioMAP Diversity Plus: 3C Assay for Monocyte Chemoattractant Protein-1 (MCP1) Biomarker Activity (AID 2283017); conditions: primary human endothelial cells (HUVEC); actives raise or lower the signal
Method in brief: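 MCP-1 was measured by ELISA 24 h after dosing in primary HUVEC 3C cultures and fitted in both directions relative to DMSO; cytotoxicity was checked by SRB total-protein staining in parallel wells.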

[17] = read-out: Monocyte Chemoattractant Protein-1 (MCP1), CCL2 (gene 6347); assay: BSK_4H_MCP1: BioMAP Diversity Plus: 4H Assay for Monocyte Chemoattractant Protein-1 (MCP1) Biomarker Activity (AID 2283018); conditions: primary human endothelial cells (HUVEC); actives raise or lower the signal
Method in brief: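 Primary human umbilical vein endothelium is exposed to chemical for 24 h before MCP-1 is assayed by ELISA. Concentration-response fitted bidirectionally relative to DMSO.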

[18] = read-out: Human Leukocyte Antigen - DR isotype (HLADR), HLA-DRA (gene 3122); assay: BSK_3C_HLADR: BioMAP Diversity Plus: 3C Assay for Human Leukocyte Antigen - DR isotype (HLADR) Biomarker Activity (AID 2283019); conditions: primary human endothelial cells (HUVEC); actives raise or lower the signal
Method in brief: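 Bidirectional fitting against DMSO was applied to the HLA-DR ELISA signal from human umbilical vein endothelial cells, 24 h post-dose. Cytotoxicity came from parallel SRB total-protein staining; 3C proliferation was counted by SRB at 48 h.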

[19] = read-out: Interleukin-8 (IL8), CXCL8 (gene 3576); assay: BSK_3C_IL8: BioMAP Diversity Plus: 3C Assay for Interleukin-8 (IL8) Biomarker Activity (AID 2283020); conditions: primary human endothelial cells (HUVEC); actives raise or lower the signal
Method in brief: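 Using DMSO-treated wells as the baseline, bidirectional curve fitting was applied to ELISA-measured IL-8 from human umbilical vein endothelial cultures sampled 24 h after compound addition.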

[20] = read-out: Interleukin-1 alpha (IL1a), IL1A (gene 3552); assay: BSK_BE3C_IL1a: BioMAP Diversity Plus: BE3C Assay for Interleukin-1 alpha (IL1a) Biomarker Activity (AID 2283016); conditions: primary human bronchial epithelial cells; actives raise or lower the signal
Method in brief: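 Measured in human lung primary bronchial epithelial cells: IL-1a by ELISA at 24 h after dosing, with bidirectional fitting against DMSO.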

Measured: AC50

Sequence of Nuclear receptor subfamily 1 group I member 2 (Homo sapiens) (O75469 whole entry, looked up, the tested form may be a part): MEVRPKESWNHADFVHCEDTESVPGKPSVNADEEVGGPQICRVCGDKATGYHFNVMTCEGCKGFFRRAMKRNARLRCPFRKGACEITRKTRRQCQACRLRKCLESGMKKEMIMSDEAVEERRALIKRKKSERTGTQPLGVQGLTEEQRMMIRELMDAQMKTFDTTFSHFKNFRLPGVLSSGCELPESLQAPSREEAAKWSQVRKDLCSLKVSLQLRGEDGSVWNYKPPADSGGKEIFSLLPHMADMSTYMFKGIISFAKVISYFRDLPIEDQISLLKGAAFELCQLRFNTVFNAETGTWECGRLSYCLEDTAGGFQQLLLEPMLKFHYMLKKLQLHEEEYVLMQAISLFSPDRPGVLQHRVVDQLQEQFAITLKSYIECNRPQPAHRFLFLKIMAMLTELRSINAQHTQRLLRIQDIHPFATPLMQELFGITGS
Sequence of human Peroxisome Proliferator-activated Receptor delta (PPARd), PPARD (gene 5467) (Q03181 whole entry, looked up, the tested form may be a part): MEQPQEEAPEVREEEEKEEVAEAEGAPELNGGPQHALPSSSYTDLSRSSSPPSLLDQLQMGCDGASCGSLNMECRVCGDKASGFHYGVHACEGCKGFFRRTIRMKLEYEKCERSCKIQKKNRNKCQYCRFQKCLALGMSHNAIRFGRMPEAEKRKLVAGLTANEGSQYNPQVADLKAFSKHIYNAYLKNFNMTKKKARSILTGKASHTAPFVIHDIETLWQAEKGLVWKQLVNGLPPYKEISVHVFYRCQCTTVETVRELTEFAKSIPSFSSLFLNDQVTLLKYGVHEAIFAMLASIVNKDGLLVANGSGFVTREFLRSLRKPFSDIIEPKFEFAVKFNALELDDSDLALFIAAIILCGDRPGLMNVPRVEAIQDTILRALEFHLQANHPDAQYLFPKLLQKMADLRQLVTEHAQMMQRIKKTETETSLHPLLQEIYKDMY
Sequence of human Peroxisome Proliferator-activated Receptor alpha (PPARa), PPARA (gene 5465) (Q07869 whole entry, looked up, the tested form may be a part): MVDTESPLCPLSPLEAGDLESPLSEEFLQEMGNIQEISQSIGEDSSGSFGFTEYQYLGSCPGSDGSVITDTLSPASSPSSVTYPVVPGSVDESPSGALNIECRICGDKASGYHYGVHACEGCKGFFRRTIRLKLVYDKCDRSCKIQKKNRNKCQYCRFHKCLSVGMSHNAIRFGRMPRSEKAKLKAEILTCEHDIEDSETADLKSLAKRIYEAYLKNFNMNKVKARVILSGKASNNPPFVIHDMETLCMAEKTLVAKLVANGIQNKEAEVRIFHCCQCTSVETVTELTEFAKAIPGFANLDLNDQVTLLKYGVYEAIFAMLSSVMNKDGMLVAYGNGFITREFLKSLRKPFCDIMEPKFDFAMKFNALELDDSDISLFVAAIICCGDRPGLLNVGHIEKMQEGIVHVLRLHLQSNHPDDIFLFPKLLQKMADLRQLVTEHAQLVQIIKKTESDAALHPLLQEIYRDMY
Sequence of human RAR-related Orphan Receptor gamma (RORg), RORC (gene 6097) (P51449 whole entry, looked up, the tested form may be a part): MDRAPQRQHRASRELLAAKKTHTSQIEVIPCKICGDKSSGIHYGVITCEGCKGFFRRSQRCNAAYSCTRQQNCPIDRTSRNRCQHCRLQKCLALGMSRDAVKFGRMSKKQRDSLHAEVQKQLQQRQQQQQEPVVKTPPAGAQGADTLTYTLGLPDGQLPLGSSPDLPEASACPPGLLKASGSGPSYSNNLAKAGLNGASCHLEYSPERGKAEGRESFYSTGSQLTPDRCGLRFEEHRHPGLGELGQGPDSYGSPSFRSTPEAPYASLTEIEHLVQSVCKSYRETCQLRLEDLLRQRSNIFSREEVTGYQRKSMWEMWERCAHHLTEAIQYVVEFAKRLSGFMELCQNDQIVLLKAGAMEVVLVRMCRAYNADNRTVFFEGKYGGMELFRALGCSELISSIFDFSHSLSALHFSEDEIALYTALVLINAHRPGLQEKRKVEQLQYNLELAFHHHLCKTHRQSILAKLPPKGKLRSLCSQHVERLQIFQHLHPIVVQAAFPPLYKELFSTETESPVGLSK
Sequence of Retinoic acid receptor alpha (Homo sapiens) (P10276 whole entry, looked up, the tested form may be a part): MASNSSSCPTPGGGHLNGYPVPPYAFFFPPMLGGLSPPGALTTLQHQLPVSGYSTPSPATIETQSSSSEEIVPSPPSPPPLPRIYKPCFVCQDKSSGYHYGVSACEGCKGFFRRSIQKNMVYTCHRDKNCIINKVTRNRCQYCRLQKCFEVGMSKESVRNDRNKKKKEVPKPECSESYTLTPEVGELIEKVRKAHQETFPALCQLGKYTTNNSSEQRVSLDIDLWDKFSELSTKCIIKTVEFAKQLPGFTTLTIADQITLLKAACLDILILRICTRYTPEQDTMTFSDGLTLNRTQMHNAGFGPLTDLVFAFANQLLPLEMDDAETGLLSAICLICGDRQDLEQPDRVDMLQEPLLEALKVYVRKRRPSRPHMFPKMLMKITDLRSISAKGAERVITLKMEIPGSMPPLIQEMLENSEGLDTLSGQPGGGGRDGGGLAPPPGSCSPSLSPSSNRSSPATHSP
Sequence of Peroxisome proliferator-activated receptor gamma (Homo sapiens) (P37231 whole entry, looked up): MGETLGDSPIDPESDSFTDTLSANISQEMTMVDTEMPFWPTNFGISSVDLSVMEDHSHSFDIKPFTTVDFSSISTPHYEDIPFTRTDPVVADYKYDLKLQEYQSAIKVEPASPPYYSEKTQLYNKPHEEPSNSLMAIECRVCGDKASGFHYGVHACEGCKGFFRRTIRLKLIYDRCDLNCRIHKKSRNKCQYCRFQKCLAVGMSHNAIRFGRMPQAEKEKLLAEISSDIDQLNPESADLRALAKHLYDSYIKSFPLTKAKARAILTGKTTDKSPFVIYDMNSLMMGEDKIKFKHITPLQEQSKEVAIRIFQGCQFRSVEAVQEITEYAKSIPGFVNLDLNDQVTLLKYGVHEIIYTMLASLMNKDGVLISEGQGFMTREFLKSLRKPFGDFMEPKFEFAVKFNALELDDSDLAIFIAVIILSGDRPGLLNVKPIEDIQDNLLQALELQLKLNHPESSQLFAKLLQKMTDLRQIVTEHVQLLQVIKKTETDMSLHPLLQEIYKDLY
Sequence of human Retinoic Acid Receptor gamma (RARg), RARG (gene 5916) (P13631 whole entry, looked up, the tested form may be a part): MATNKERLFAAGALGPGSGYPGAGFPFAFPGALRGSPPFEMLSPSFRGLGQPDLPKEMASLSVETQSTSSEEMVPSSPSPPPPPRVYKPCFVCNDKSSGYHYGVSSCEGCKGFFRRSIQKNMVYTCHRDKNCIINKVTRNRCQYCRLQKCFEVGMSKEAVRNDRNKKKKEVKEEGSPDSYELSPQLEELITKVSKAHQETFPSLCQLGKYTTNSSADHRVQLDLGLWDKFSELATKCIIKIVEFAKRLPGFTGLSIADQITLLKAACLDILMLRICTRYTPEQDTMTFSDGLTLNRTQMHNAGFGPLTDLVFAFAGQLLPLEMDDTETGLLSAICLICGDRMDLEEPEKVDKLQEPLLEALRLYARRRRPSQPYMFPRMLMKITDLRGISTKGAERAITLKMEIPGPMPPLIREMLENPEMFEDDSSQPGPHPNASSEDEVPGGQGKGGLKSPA
Sequence of human Retinoid X Receptor beta (RXRb), RXRB (gene 6257) (P28702 whole entry, looked up, the tested form may be a part): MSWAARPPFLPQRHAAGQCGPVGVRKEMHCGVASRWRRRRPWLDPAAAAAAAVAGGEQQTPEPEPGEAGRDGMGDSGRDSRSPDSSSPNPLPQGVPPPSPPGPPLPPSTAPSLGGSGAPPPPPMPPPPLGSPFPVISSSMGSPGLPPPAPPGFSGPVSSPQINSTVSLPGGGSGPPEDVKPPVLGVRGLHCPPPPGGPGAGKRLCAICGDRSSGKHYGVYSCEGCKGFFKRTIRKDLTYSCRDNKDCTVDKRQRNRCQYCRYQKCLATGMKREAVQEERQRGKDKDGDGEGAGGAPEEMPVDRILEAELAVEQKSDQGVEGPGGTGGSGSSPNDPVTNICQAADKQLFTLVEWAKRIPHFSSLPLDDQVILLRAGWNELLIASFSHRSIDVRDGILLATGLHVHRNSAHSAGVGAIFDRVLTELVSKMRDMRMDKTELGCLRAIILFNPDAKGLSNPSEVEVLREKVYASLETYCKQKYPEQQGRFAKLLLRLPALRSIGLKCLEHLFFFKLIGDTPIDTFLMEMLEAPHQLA
Sequence of Retinoic acid receptor RXR-alpha (Homo sapiens) (P19793 whole entry, looked up, the tested form may be a part): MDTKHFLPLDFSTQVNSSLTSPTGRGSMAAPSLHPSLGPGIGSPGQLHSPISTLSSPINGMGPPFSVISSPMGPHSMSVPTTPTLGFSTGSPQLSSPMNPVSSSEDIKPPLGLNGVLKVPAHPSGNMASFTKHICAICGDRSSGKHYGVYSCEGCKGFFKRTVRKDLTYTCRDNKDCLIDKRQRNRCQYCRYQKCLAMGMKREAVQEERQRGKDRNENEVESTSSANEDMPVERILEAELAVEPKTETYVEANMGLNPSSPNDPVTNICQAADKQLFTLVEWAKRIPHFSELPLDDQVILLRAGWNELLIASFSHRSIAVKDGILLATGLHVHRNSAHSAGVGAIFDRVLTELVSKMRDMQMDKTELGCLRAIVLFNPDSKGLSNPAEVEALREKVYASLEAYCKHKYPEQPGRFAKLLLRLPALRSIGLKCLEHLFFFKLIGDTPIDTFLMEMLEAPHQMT
Sequence of human Retinoic Acid Receptor beta (RARb), RARB (gene 5915) (P10826 whole entry, looked up, the tested form may be a part): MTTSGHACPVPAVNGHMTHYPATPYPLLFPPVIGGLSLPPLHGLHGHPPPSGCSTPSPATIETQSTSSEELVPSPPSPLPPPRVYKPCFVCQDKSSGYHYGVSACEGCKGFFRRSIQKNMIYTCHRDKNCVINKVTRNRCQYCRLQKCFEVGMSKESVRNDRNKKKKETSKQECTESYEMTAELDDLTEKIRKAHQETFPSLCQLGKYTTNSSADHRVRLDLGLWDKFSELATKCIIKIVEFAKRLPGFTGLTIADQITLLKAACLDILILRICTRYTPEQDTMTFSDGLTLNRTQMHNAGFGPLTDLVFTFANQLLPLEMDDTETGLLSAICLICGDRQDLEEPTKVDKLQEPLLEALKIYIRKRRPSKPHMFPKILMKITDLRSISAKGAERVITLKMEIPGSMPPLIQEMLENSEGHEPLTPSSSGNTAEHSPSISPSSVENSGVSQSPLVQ

N#Cc1c(Cl)c(Cl)c(Cl)c(C#N)c1Cl
inactive: [3] | [4] | [6] | [7] | [9] | [11] | [12] | [13] | [14]
active: [1] 1.06 µM | [2] 1.82 µM | [5] 1.77 µM | [8] 0.148 µM | [10] 0.324 µM | [15] 1.46 µM | [16] 1.98 µM | [17] 1.48 µM | [18] 0.166 µM | [19] 1.67 µM

COc1cc(OC)nc(NC(=O)NS(=O)(=O)c2cc(NC=O)ccc2C(=O)N(C)C)n1
not listed: [4] | [9] | [12] | [14] | [20]
inactive: all other assays above

Oc1ccc(Cl)cc1Cc1ccccc1
inactive: [3] | [4] | [6] | [7] | [9] | [10] | [11] | [13] | [14] | [17]
active: [1] 34.9 µM [middle of 7 runs] | [2] 34.4 µM [middle of 7 runs] | [3] 53.5 µM | [5] 37.1 µM [middle of 7 runs] | [8] 24.8 µM [middle of 7 runs] | [9] 8.85 µM [middle of 4 runs] | [10] 6.4 µM [middle of 5 runs] | [13] 13.6 µM [middle of 5 runs] | [15] 34.7 µM [middle of 6 runs] | [16] 34.8 µM [middle of 7 runs] | [17] 14.5 µM [middle of 5 runs] | [18] 31.3 µM [middle of 7 runs] | [19] 33.6 µM [middle of 7 runs]

CCOc1nc(NC)nc(NC(=O)NS(=O)(=O)c2ccccc2C(=O)OC)n1
not listed: [6] | [7] | [10] | [11] | [12]
inactive: all other assays above

CCC(C)Nc1c([N+](=O)[O-])cc(C(C)(C)C)cc1[N+](=O)[O-] (stereo not drawn)
active: [1] 24.8 µM | [8] 34.6 µM | [9] 36.8 µM | [10] 8.2 µM | [15] 25.8 µM | [16] 31.3 µM | [17] 20 µM | [18] 20 µM
inactive: [2] | [3] | [5] | [6] | [7] | [11] | [14] | [19]

COC(=O)c1ccccc1S(=O)(=O)NC(=O)Nc1nc(C)nc(OC)n1
not listed: [4] | [9] | [12] | [20]
inactive: all other assays above

COc1nn(CSP(=S)(OC)OC)c(=O)s1
active: [18] 36.5 µM
not listed: [9] | [20]
inactive: all other assays above

CCCN(CCOc1c(Cl)cc(Cl)cc1Cl)C(=O)n1ccnc1
active: [7] 2.5 µM | [8] 26.7 µM | [10] 2.96 µM | [20] 22.1 µM | [17] 20 µM | [18] 37 µM
inactive: [1] | [2] | [3] | [4] | [5] | [6] | [7] | [9] | [10] | [11] | [12] | [13] | [14] | [15] | [16] | [19]

N#CN
not listed: [6] | [7] | [11] | [13] | [20]
inactive: all other assays above

ClC1C(Cl)C(Cl)C(Cl)C(Cl)C1Cl (stereo not drawn)
active: [1] 30.1 µM | [2] 32.5 µM | [5] 28 µM | [7] 20.6 µM and 6.26 µM and 37.2 µM | [8] 29.2 µM and 28 µM | [11] 6.81 µM and 8.7 µM | [14] 31.1 µM and 26.2 µM | [15] 20 µM and 25.7 µM and 5.22 µM | [18] 28.2 µM and 25.3 µM
inactive: [1] | [2] | [3] | [4] | [5] | [6] | [7] | [8] | [9] | [11] | [13] | [14] | [15] | [16] | [17] | [18] | [19]

CCS(=O)(=O)c1cccnc1S(=O)(=O)NC(=O)Nc1nc(OC)cc(OC)n1
not listed: [6] | [20]
inactive: all other assays above
